Screens: PubChem BioAssay, National Center for Advancing Translational Sciences (NCATS)
Pf Dd2 growth: inhibitors of Plasmodium falciparum Dd2 growth | P. falciparum Dd2 growth, SYBR Green, 72 h | Potency, µM (doses to about 28.9 µM), for inactives: at the highest dose activity, negative = inhibition, usual class: inhibitors | 120,000 compounds, 4.3% hits | AID 1347417; active means well fitted inhibition curve with a large enough effect;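 further: plate controls were DMSO vehicle for no effect and reference drug for full effect; nearly all actives have a fitted effect of over 65% in size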
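Readout: SYBR Green fluorescence, 485 nm excitation, 535 nm emission, after ~16 h lysis at 37C. Before that, Dd2-infected red cells (2.5% hematocrit) grew 72 h with compound, 29 uM top final concentration.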
The depositor's hits bear a star; i = inactive; [ ] = another dose, or the depositor's remark. Only a selection was taken, and hits are over-represented in it overall. Potency means the concentration at half of the fitted maximal effect.

SMILES	Pf Dd2 growth
Cc1ccc2nc([C@H]3CCN(Cc4cccs4)C3)[nH]c2c1	-17%[44.1 µM]
CSCC(=O)N[C@H]1CCN2C(=O)N(c3cccc(SC)c3)C(=O)[C@@H]2C1	-9%[44.1 µM]
COC(=O)CNC(=O)NCCc1noc(C2CC2)n1	-18%
Cc1ccc(C2Cn3nnc(C(=O)N4CCC(C(=O)Nc5ccccc5)CC4)c3CO2)cc1 (configuration not stated)	i
COCc1nncn1C1CCN(C(=O)c2cc(F)cc(F)c2)CC1	6%
CN(Cc1cccnc1)c1nc2c(c(=O)[nH]1)CCN(Cc1ccc3[nH]ccc3c1)CC2	40%[5.79 µM]
Cc1ccc(C(=O)N2CC[C@@](C)(O)[C@@H](Cc3ccccc3)C2)cc1C	8.9µM*
COc1ccc(C(=O)N2CCCCCCNC(=O)[C@@H]3CCC[C@@H]32)c(OC)n1	7%
Nc1n[nH]c(C(=O)N2C[C@@H](C(=O)O)[C@H](C3CC3)C2)c1Cl	1%
O=C(NC1CCN(c2cnn(Cc3ccccc3)c(=O)c2)CC1)C1CCOCC1	-21%
CCOc1ccc(NC(=O)N2CCC(c3ccc(C)cc3)C2)cc1 (configuration not stated)	i
O=C(N[C@H]1CO[C@H]2[C@@H]1OC[C@@H]2n1nnnc1Oc1cccc(N2CCOCC2)c1)N1CCOCC1	-6%
Cc1cc(C(F)(F)F)n(CC(C)CNc2ncncn2)n1 (configuration not stated)	i
CC(C)(C)C1CCC2(CC1)NC(=O)N(CC(=O)Nc1ccc3c(c1)OCCO3)C2=O (configuration not stated)	7.9µM*
CC(C)N(Cc1ccccc1)C(=O)c1cc2ccc3cccnc3c2[nH]1	13µM*
Fc1ccccc1N1CCN(c2ncc3c(n2)CCN(Cc2ccc(Br)s2)C3)CC1	-9%
C[S+](=O)([O-])c1ccc(OCC2CN(Cc3ccccc3)C(=O)c3c(ccnc3-c3ccc(OCC(=O)O)cc3)O2)cc1 (configuration not stated)	12%
O=C(NCC1(COc2cnccn2)C[C@@H](O)[C@@H](O)C1)C1CC1 (some centres not stated)	9%[44.1 µM]
Cc1cccc(N(C)c2nc3ccccc3c3nnc(C)n23)c1	0.45µM*
COc1ccc(N2CCN(Cc3nc(-c4ccc(C)cc4)no3)CC2)cc1	i
COc1cc(NC(=O)N2CCCC2c2nncn2C2CCCC2)cc(OC)c1 (configuration not stated)	-7%
O=C(c1cc[nH]c(=O)c1)N1C[C@@H](COCC2CC2)[C@H](c2ccccn2)C1	9%
Cc1cc2c(cc1C)NC(CC(=O)Nc1ccccc1)C(=O)N2 (configuration not stated)	i
Cc1ccc(C(=O)N2CCC(N3CCNC3=O)CC2)cc1	0%[44.1 µM]
Cc1ccc(C(=O)Nc2nc3n(n2)C(c2ccc(F)cc2)C=C(c2ccccc2)N3)cc1 (configuration not stated)	6.3µM*
SMILES	Pf Dd2 growth
Cc1ccc(OCC(O)Cn2c(=N)n(CCN3CCCCC3)c3ccccc32)cc1 (configuration not stated)	2.8µM*
CCOC(=O)c1c(C)[nH]c(C)c1S(=O)(=O)N(C)CC(=O)Nc1cccc(Cl)c1C	-7%
CC(C)Oc1cccc(-c2n[nH]c3c2CC(=O)N(CCOc2ccccc2)C3)c1	8.9µM*
CN(C)c1nc2c(c(=O)[nH]1)CCN(Cc1ccc(Br)cc1)CC2	2µM*
O=C1CC2(CCN(C(=O)c3ccc(CSc4ccccc4)o3)C2)C(=O)N1 (configuration not stated)	-24%
CCC1=C(C(=O)OC)C(c2cccc(OC)c2OC)N2C(CC(=O)NC3CC3)=CSC2=N1 (configuration not stated)	i
COC(=O)[C@@H]1Cc2c([nH]c3ccccc23)[C@H]2C[C@@H](NCCN3CCOCC3)C[C@@H](c3ccc(C(F)(F)F)cc3)N21	8.9µM*
COCCN1C(=O)c2cccn2CC1CNC(=O)Cc1cccc(OC)c1 (configuration not stated)	-11%
O=C(CCc1nc2ccc(Cl)cc2[nH]1)NCCc1noc(-c2cccnc2)n1	i
CN(C)c1ccc(CN2CCC3(C2)C(=O)Nc2ccccc23)cc1 (configuration not stated)	i
CN1C(=O)[C@H]2CN(Cc3ccc(F)c(Cl)c3)C[C@H]2C1=O	46%
CC(CCc1ccccc1)NC(=O)CC(c1cccc2c1OCO2)c1c[nH]c2ccccc12 (configuration not stated)	-15%
Cc1ccc(C(=O)N2CC(Oc3ccc(F)c(C)c3)C2)cc1	i
Cc1noc(C)c1[S+](=O)([O-])N1CCC2(CC1)CC(=O)Nc1ccccc1O2	-23%
Cc1cccc(C)c1Nc1c(-c2cccs2)nc2ncccn12	-13%
COc1ccc(-c2ccccc2NC(=O)C2CCCN(Cc3cccc(F)c3F)C2)cc1 (configuration not stated)	i
COc1ccc(C(=O)N2CCC3(CC2)C(OC)C(=O)N3CC2CC2)cn1 (configuration not stated)	16%
Cc1nc(-c2cccc(S(=O)(=O)N3CCC(C(=O)NCc4ccccc4Cl)CC3)c2)no1	25%
CN1C(=O)c2ccccc2CC12CN(C(=O)c1ccc(Cl)cc1)C2	-10%
